# ELG1 DNA repair – inhibitors of ELG1-dependent DNA repair in HEK293T cells; HEK293T ELG1-luciferase reporter, luminescence, 16 h; DNA damage induced by 5-fluorouridine; Potency, µM (titrated, usually from 46.1 µM), for inactives: at the highest dose activity change, negative = inhibition, most hits filed as inhibitors; actives 2.3% (n = 330,000); AID 504467; also: % is scaled to controls: 0 for no effect and ±100 for the full control effect; nearly all actives have a fitted effect of over 55% in size
#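 In this reporter screen, reduction of luminescence relative to DMSO vehicle indicated activity. Compounds and 5-fluorouridine were added together to 2,000 cells per well, incubated for 16 hr at 37 °C, then developed with ONE-Glo.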
# ELG1 genotoxic – genotoxicity induction in ELG1-luciferase HEK293T cells; HEK293T ELG1-luciferase reporter, luminescence, 16 h; Potency, µM (highest dose often 46 µM), without a hit: top-dose activity change, positive = activation, hits mostly activators; actives 1.3% (n = 330,000); AID 504466; also: % of control where 0% means no effect; nearly all actives have a fitted effect of over 60% in size
#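 Cells (2,000/well) expressing the ELG1-luciferase fusion are dosed by pin tool and kept 16 hr at 37 °C, 5% CO2. Signal comes from ONE-Glo luciferase reagent after 30 min at room temperature.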
# SMN2 splice up – SMN2 splice variant enhancement | HEK293 SMN2-luciferase splicing reporter, luminescence, 30-36 h | Potency, µM (highest dose often 46.1 µM), for inactives: at the top dose activity change, positive = activation, usual class: activators | actives 2.8% (n = 210,000) | AID 1458; also: % of control where 0% means no effect; nearly all actives have a fitted effect of over 55% in size
#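 HEK293 cells carry an SMN2 minigene-luciferase reporter in which exon 7 inclusion puts luciferase in frame. Cells were seeded at 2000 cells/well, attached for 10-12 hours, then exposed to compounds for 30-36 hours at 37C before ONE-Glo luminescence.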
# Rab9 prom act – activates the Rab9 promoter | Huh7 Rab9 promoter-luciferase reporter, luminescence, 24 h | Potency, µM (series often up to 9.22 µM), inactives show at the highest dose activation, negative = inhibition, usual class: activators | actives 2.8% (n = 320,000); also: % of control where 0% means no effect; nearly all actives have a fitted effect of over 60% in size
#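 Promoter activation is measured as luciferase luminescence in Huh7 cells stably transfected with a Rab9 promoter–luciferase construct, following 24 h compound exposure at 37 °C and 10 min reagent incubation at ambient temperature.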
# NPC1 promoter act – activators of NPC1 promoter; Huh7 NPC1 promoter luciferase reporter, 24 h; Potency, µM (highest dose often 9.22 µM), for the others: at the highest dose activation, most hits filed as activators; actives 2.4% (n = 320,000); AID 485313; also: % of control where 0% means no effect; nearly all actives have a fitted effect of over 60% in size
#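 NPC1 promoter–luciferase Huh7 cells; 24 h compound; luminescence.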
# FLuc modulator – inhibits or activates purified firefly luciferase, miR-21 counter-screen | P08659 | actives 6.9% (n = 360,000) | Potency, µM (highest dose often 57.5 µM), for the others: at the top dose activity change, negative = inhibition, actives largely listed as inhibitors | purified FLuc, Km substrates, luminescence inhibition;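 also: plate controls were vehicle for no effect and reference inhibitor for full effect; nearly all actives have a fitted effect of over 55% in size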
# Target sequence (P08659 whole entry, looked up): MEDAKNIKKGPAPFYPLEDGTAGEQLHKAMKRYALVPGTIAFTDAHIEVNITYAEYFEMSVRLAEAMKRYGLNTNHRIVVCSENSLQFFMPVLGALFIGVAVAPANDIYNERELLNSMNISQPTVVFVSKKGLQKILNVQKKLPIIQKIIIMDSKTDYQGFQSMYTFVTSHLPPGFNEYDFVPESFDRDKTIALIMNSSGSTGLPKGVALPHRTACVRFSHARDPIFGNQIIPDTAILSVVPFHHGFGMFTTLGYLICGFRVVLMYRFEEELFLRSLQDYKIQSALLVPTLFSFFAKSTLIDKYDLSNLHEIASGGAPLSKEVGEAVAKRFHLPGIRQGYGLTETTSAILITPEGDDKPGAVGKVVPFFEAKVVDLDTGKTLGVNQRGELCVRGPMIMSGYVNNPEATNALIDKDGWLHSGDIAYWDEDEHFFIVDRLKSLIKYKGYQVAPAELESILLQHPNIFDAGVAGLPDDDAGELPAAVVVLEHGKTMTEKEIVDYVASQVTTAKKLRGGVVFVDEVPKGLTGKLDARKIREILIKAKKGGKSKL
#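 Purified P. pyralis luciferase, 10 nM final, with Km-level 10 uM D-luciferin and 10 uM ATP in 50 mM Tris acetate pH 7.5, 10 mM Mg acetate, 0.01% Tween-20, 0.05% BSA; 6-point qHTS titration about 60 µM downward; luminescence read.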
# Active calls of the source: *; u = inconclusive; x = no result given. Only some compounds are listed: those with a hit (about 9.3% of all), similar ones and a draw of the others. Calls follow the shape of the dose curve; as a rule, active = well fitted curve in the direction sought with a large enough effect; inconclusive = small, poorly fitted or top-dose-only effect, or another doubt; inactive = no such curve, though single readings can be large; an effect the other way counts as inactive or inconclusive. Potency is read from the fitted curve at half-maximal effect.
SMILES,ELG1 DNA repair,ELG1 genotoxic,SMN2 splice up,Rab9 prom act,NPC1 promoter act,FLuc modulator
CC1Cc2cc(-c3csc(NC(=O)Cc4cccs4)n3)ccc2N1S(C)(=O)=O (configuration not stated),4.6µM*,u,-114%,-29%,-26%,-1%
O=C(NCCc1ccccc1)c1nc2nc(-c3cccs3)cc(C(F)(F)F)n2n1,u,-8%,u,14%,12%,-20%
O=C(CN1C(=O)c2ccccc2C1=O)N1CCOCC1,6%,1%,-6%,1%,9%,1%
CCOC(=O)C1(CCOC)CCN(C2C3CC4CC(C3)CC2C4)CC1 (configuration not stated),8%,0%,x,-2%,-1%,5%
COc1cc(OC)c(C(=O)OCCCOC(=O)c2cc(OC)c(OC)cc2OC)cc1OC,12µM*,2%,x,-2%,-2%,-8%
O=C(NCc1cccs1)c1ccc(Cn2c(SCc3ccc(F)cc3)nc3cccnc32)cc1,x,x,x,x,x,5.4µM*
Cc1cccc(C)c1OCc1cc(C(=O)N2CCCC2c2nonc2C)no1 (configuration not stated),u,-3%,x,7%,4%,-3%
CCOc1ccccc1OCCCOc1ccc([N+](=O)[O-])cc1Cl,u,0%,-23%,0%,-4%,9.5µM*
Cc1nn(-c2ccccc2)c(Cl)c1/C=N/Nc1ccc(S(=O)(=O)Nc2ccccc2C(=O)O)cc1[N+](=O)[O-],5%,0%,11%,-6%,0%,4%
Cc1nn(-c2nnc(NCc3ccccc3)nn2)c(C)c1Br,u,u,x,u,23%,21µM*
Cc1nn(C2CCS(=O)(=O)C2)c(Cl)c1/C=C/C(=O)OCC(=O)c1cc(C)n(-c2ccc(F)cc2)c1C (configuration not stated),13µM*,1%,-70%,-23%,-15%,-7%
O=C(Nc1nc2cc3c(cc2s1)OCO3)C1CCCCC1,u,u,x,1.3µM*,1.8µM*,4.8µM*
COc1ccc2c(c1)CC/C2=N\NC(=O)c1ccccc1,u,u,16µM*,u,u,12µM*
Cc1cccc2nc(-c3ccccn3)c(Nc3ccc(F)cc3)n12,x,x,-99%,x,x,3%
NS(=O)(=O)c1ccc(NC(=O)CN2CCc3ccccc3C2)cc1,-11%,0%,x,2%,-6%,-1%
CCCc1c(C)nc2ccccc2c1SCCC#N,23µM*,-8%,-44%,-6%,9%,-8%
CN(c1ccccc1)S(=O)(=O)c1ccc(C(=O)Nc2nnc(-c3ccco3)o2)cc1,16µM*,-11%,-87%,-6%,-8%,u
Cc1ccc2[nH]c3c(c2c1)SC(C)(C)CC3=O,-3%,-4%,-1%,-4%,1%,-1%
CN(C)/N=C/C=C1\CCC/C(=C\c2ccc(F)c(F)c2)C1=O,u,11%,-100%,17%,7%,21µM*
Cc1ccc(C(=O)NCCC(=O)N2CCCC2)cc1,u,23µM*,x,3.2µM*,4µM*,11µM*
CCC1=C2CC[C@H]3C(=O)N(CC(=O)OC)C(=O)[C@H]3[C@H]2[C@@]2(C)C(=O)N(CC3CC3)C(=O)N2C1=O,x,x,6%,x,x,x
O=C(CCCN1C(=O)c2cccc3cccc(c23)C1=O)N1CCN(c2ccccc2)CC1,u,-1%,-26%,-3%,3%,-2%
CCOc1ccccc1C(=O)N1CCC(n2nnc3cc(C(F)(F)F)ccc32)CC1,21µM*,-6%,-34%,-3%,-2%,-1%
COC(=O)c1ccccc1NC(=O)c1ccc(COc2ccc3c(c2)CCC3)cc1,u,4%,-2%,9%,15%,u
O=c1cc(-c2ccccc2)oc2cc(O)cc(O)c12,x,x,4µM*,x,x,x
Cc1ccc(C(=O)Nc2cc(-c3nc4ncccc4o3)ccc2C)c(C)c1,x,x,11%,x,x,3%
